In PubChem BioAssay AID720504 (National Center for Advancing Translational Sciences (NCATS), 2013) one finds max response, negative = inhibition and Potency data, which are given here for 46 compounds.

Molecules are shown by their SMILES. Screen size: about 360,000 compounds; about 10,000 (2.8%) were called active. About 4% were inconclusive and are not listed. Only a selection was taken, and actives are over-represented in it overall. Unmarked numbers belong to inactive results. Calls come from the whole dose curve; as a rule, active = well fitted inhibition curve with a large enough effect; inconclusive = small, poorly fitted or top-dose-only effect; inactive = flat fitted curve, though single readings scatter.
% is set by controls: 0 for no effect and ±100 for the full control effect; potency is the fitted concentration of half-maximal effect.

For this assay, the target named is Serine/threonine-protein kinase PLK1 (Homo sapiens) (UniProt P53350). The assay is described as follows: qHTS for Inhibitors of PLK1-PDB (polo-like kinase 1 - polo-box domain): Primary Screen. For max response, negative = inhibition: series mostly up to about 57 µM. Note: nearly all actives have a fitted effect of over 65% in size. To be noted: Plk1 PBD binding of FITC phosphopeptide, fluorescence polarization. For orientation: In qHTS, concentration-response curves come from the screen itself.
Serine/threonine-protein kinase PLK1 (Homo sapiens), sequence (P53350 whole entry, looked up, the tested form may be a part): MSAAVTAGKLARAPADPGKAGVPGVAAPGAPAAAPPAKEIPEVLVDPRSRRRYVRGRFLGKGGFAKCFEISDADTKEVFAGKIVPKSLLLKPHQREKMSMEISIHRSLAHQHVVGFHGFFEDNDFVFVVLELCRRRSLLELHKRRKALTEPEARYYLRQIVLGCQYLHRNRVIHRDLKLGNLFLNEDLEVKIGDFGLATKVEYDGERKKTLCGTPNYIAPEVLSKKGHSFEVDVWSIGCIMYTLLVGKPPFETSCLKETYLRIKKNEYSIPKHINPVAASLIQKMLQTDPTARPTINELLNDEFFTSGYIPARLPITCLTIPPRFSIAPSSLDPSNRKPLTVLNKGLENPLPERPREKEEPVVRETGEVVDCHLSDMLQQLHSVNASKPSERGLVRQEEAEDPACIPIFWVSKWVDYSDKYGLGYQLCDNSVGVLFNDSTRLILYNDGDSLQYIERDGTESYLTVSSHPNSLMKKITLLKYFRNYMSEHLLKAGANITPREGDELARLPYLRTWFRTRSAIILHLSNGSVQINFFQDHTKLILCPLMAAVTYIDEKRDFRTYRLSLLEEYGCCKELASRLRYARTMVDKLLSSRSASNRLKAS
Consider `CC(=O)c1cccc(NC(=O)C2COc3ccccc3O2)c1` (stereo unspecified), for which the max response, negative = inhibition was 2.4%. Take `CCn1c(SCC(=O)N/N=C/c2ccccc2OCC(=O)O)nnc1-c1ccc(C(C)(C)C)cc1`: the max response, negative = inhibition was 5.13%. Consider `Cc1nc2ccc(NC(=O)c3cccc(S(=O)(=O)N4CCOCC4)c3)cc2s1`, for which the max response, negative = inhibition was -2.09%. With `COc1ccc(C(=O)c2c(C)c(CCC#N)n3ccccc23)c(OC)c1`, the Potency is 29.9 µM (active). Still for that read-out and setting: for `CCOc1cccc(/C=N/N2C(=O)CSC2=S)c1O` the value was 11.9 µM (active). As to `CCOC(=O)[C@]12CCCC=C1N(CCC1=CCCCC1)C(=O)[C@H](CC(=O)N1CCOCC1)C2`, the max response, negative = inhibition was -15.5%. On to `Cc1nc2c(C(=O)NCc3ccc4c(c3)OCO4)c[nH]n2c(=O)c1Cc1ccccc1F`, for which the Potency is 21.2 µM (active). As for `COc1ccc(-n2c(-c3ccc(Cl)cc3)n[nH]c2=S)c(OC)c1`, the max response, negative = inhibition is -18.3%. As for `Cc1cc(Nc2ccc(C)c(C)c2)n2ncnc2n1`, the max response, negative = inhibition was -12.1%. Same read-out and setting: as for `CC(=O)Nc1ccc2c3c(ccc([N+](=O)[O-])c13)CC2`, the figure is -1.77%. Same read-out and setting: for `CCCCCCCCN1C(=O)[C@H](CC(=O)NCC23CC4CC(CC(C4)C2)C3)C[C@@]2(C(=O)OC)CCCCC=C12` the value was -9.18%. Same read-out and setting: for `CCCNC(=O)c1cc(C2CCCN(C(=O)c3ccc4c(c3)CCO4)C2)on1` (stereo unspecified) the value was -6.48%.

Consider `O=c1cc(CO)oc(C(Nc2cccc(C(F)(F)F)c2)c2ccccn2)c1O` (stereo unspecified), for which the Potency is 26.7 µM (active). Turning to `CC(c1ccco1)N(C(=O)Nc1ccccc1)C1CCCCC1` (stereo unspecified), the max response, negative = inhibition is -2.64%.

In the case of `CCn1c(COc2c(C)cccc2C)nnc1SCc1nc2ccccc2c(=O)[nH]1`, the max response, negative = inhibition is -11.4%.

Regarding `CCCCOC(=O)CNc1nnc(SCC(=O)OCC)[nH]c1=O`, the Potency was 13.4 µM (active). Take `O=C(C1CCN(S(=O)(=O)c2cnc[nH]2)CC1)N1CCN(Cc2ccc3c(c2)OCO3)CC1`: the Potency was 2.99 µM (active).

For `C[C@@H]1CN([C@@H](C)CO)C(=O)CCCn2nncc2CO[C@H]1CN(C)Cc1ccc(C(F)(F)F)cc1`, the max response, negative = inhibition is -1.98%. The same measure, in the same setting: as for `CC(=O)c1cccc(-c2cnc3c(NC=O)cc(-c4ccc(N(C)C)cc4)cn23)c1`, the figure is -10.2%; as for `CC(=NNC(N)=O)C1CC2CCC1CC2` (stereo unspecified), -7.72%; as for `CCN(CC)C(=O)C1=C(C)N(Cc2ccc(C(C)(C)C)cc2)C(=O)C(CC(=O)NCc2cccc3ccccc23)C1` (stereo unspecified), -4.44%. The same measure, in the same setting: as for `O=C(CCC1CCCN(C(=O)Cc2ccc(F)cc2)C1)N1CCN(c2ccccn2)CC1` (stereo unspecified), the figure is 2.42%. With `COc1ccc(NC(=O)N(C)C[C@H]2Oc3ccc(NC(=O)C4CC4)cc3C(=O)N([C@H](C)CO)C[C@@H]2C)cc1`, the max response, negative = inhibition is -15.8%. Same read-out and setting: as for `CS(=O)(=O)c1ccc(Cl)c(NC(=O)COC(=O)c2ncc(Cl)c(Cl)c2Cl)c1`, the figure is -10.8%; as for `COc1cc(OC)c(C(=O)NCc2ccc3c(c2)OCO3)cc1OC`, -15%; as for `CN(C)CCNC(=O)c1ccc(-c2cn3c(-c4ccc(Oc5ccccc5)cc4)cnc3cn2)cc1`, -16.6%. Turning to `CCn1c(SCC(=O)N/N=C/c2ccncc2)nc2ccccc21`, the max response, negative = inhibition is -2.87%. Regarding `COc1ccc(-c2nnc(-c3ccc4ccccc4c3)o2)cc1`, the max response, negative = inhibition was -4.59%. Turning to `CC(OC(=O)c1cccnc1Cl)C(=O)NC1CCCCC1` (stereo unspecified), the max response, negative = inhibition was 1.67%.

For the compound `Cc1sc2ncnc(SCC(=O)NC3CCS(=O)(=O)C3)c2c1C` (stereo unspecified), the max response, negative = inhibition is -10.2%.

`CC(=O)Nc1ccc(NC(=O)CSc2nnc(C3CC3)n2-c2ccccc2)cc1`: the max response, negative = inhibition is 7.6%.

With `O=C1CC[C@H](O)CCN1[C@H](CSc1ccc(Br)cc1)Cc1ccccc1`, the Potency is 11.9 µM (active).

In the case of `CC(C)(C)C(=O)CSc1nc2ccccc2o1`, the max response, negative = inhibition is -18%.

Consider `N#Cc1ccccc1-n1c(N)c(C(=O)N2CCCC2)sc1=S`, for which the Potency was 4.23 µM (active). With `COc1ccc(CNC(=O)C2CCN(S(=O)(=O)N3CCOCC3)CC2)cc1`, the max response, negative = inhibition was 3.12%. `C=C1c2c(Cl)ccc(O)c2C(O)=C2C(=O)[C@]3(O)C(O)=C(C(N)=O)C(=O)[C@@H](N(C)C)[C@@H]3[C@@H](O)C12` (stereo partly specified): the Potency is 23.8 µM (active). Take `Cc1ccc([C@@H]2CC(=O)[C@@H]3CN(S(=O)(=O)c4ccc(C)cc4)[C@H](c4ccccc4F)C[C@@H]3N2S(=O)(=O)c2ccc(Cl)cc2)cc1`: the max response, negative = inhibition is 3.58%. On the same count and under the same terms, as for `Cc1cccc(C)c1NC(=O)CNC(=O)c1ccc(N2CCOCC2)c([N+](=O)[O-])c1`, the figure is -13.7%. Same read-out and setting: for `O=C(COc1ccc(S(=O)(=O)Nc2cccc(C(F)(F)F)c2)cc1)N1CCOCC1` the value was -3.59%; for `Cc1cn([C@H]2C[C@H](O)[C@@H](CNC(=O)[C@H](N)Cc3cccnc3)O2)c(=O)[nH]c1=O`, -0.77%; for `CCC(C(=O)Nc1ccc(C(C)C)cc1)c1ccccc1` (stereo unspecified), 2.25%. Still for that read-out and setting: as for `Cc1ccccc1C#CC1=CC(=O)CC(C)(C)C1`, the figure is -11.2%; as for `CCc1ccccc1OCC(=O)Nc1ccc2c(c1)OCCO2`, -10.4%.

In the case of `O=C(COC(=O)Cc1ccc(Cl)cc1Cl)NCc1ccco1`, the max response, negative = inhibition is -7.73%. Regarding `CC1=CC(=C(C#N)c2nc3ccccc3s2)C=C(C)N1c1ccc(F)cc1F`, the Potency is 21.2 µM (active). In the case of `CCc1ccc(OC2(C)CCN(CCOc3ccc(C)cc3)C2)cc1` (stereo unspecified), the max response, negative = inhibition is 0.495%.
